Compound activity as filed in PubChem.
GPT2 inh: GPT2 alanine aminotransferase inhibition; Q8TD30; Recombinant GPT2, coupled pyruvate oxidase/HRP Amplex Red fluorescence; Potency, µM (top dose mostly 57.7 µM), inactives show at the highest dose activity change, negative = inhibition, actives largely listed as inhibitors; 100,000 compounds, 0.25% hits; AID 1671188; note: nearly all actives have a fitted effect of over 60% in size
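Fluorescence of coupled pyruvate oxidase/HRP/Amplex Red system (50uM Amplex, 30 min, dark) reports pyruvate formed by GPT2. Enzyme reaction: 10ng/uL GPT2, 2mM L-alanine, 250uM a-KG, 30 min room temperature, pH 7.5; 50uM AOA control.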
NIH3T3 tox: kills NIH 3T3 cells; NIH 3T3 viability, CellTiter-Glo ATP luminescence, 48-72 h; Potency, µM (top dose mostly 96.7 µM), inactives show at the top dose activity change, negative = cytotoxicity, hits mostly inhibitors; 94,000 compounds, 4.3% hits; AID 1345082; note: nearly all actives have a fitted effect of over 55% in size
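Mouse fibroblast NIH 3T3 cells, 400 per well, received compound via pintool and were incubated for 48 or 72 hr prior to CellTiter-Glo ATP luminescence measurement.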
FLuc inh: inhibitors of firefly (Photinus pyralis) luciferase; Potency, µM (series often up to 115 µM), actives largely listed as inhibitors; 76,000 compounds, 2.5% hits; P08659; purified P. pyralis luciferase, luminescence, biochemical; note: nearly all actives have a fitted effect of over 65% in size
Target sequence (P08659 whole entry, looked up): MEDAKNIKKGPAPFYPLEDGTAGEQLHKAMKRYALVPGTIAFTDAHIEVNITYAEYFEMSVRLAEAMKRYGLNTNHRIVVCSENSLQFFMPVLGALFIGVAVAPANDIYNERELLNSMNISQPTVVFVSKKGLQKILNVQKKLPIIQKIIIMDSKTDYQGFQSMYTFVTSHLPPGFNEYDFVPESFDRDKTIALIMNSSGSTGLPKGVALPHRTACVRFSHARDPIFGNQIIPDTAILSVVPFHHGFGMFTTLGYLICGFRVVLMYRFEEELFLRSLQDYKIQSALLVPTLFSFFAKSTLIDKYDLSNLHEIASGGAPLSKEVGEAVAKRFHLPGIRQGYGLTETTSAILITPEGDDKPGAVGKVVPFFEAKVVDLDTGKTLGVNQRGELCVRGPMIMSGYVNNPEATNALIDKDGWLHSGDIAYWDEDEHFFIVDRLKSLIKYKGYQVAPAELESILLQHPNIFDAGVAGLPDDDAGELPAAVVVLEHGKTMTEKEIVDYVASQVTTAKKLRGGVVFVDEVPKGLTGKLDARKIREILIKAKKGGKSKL
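FLuc 10nM, D-luciferin 10uM, ATP 10uM, Mg acetate 10mM, Tris acetate pH 7.5, Tween/BSA; cpd qHTS; enzyme added last; CCD luminescence.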
NPR1 antag: antagonists of human natriuretic peptide receptor Npr1; HEK293 hNpr1 GloSensor cGMP, ANP-stimulated luminescence; P16066; Potency, µM (top dose mostly 46.3 µM), without a hit: at the highest dose activity change, negative = inhibition, most hits filed as inhibitors; AID 1347048; 76,000 compounds, 1.6% hits; calls by dose curve; note: nearly all actives have a fitted effect of over 60% in size
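HEK293 cells stably expressing human Npr1 and cGMP GloSensor pGS-40F, loaded 2 h with 2% GloSensor reagent, given compound 30 min at room temperature. Luminescence read before and 20 min after 0.1 nM hNppA.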
HEK cytotox: kills HEK 293 cells; HEK 293 viability, ATP luminescence (CellTiter-Glo), 48-72 h; Potency, µM (highest dose often 115 µM), inactives show top-dose activity change, negative = cytotoxicity, hits mostly inhibitors; 94,000 compounds, 6.6% hits; note: nearly all actives have a fitted effect of over 60% in size
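Pintool-delivered compounds were incubated with HEK 293 cells (250 cells/well) at 37 degree Celsius for 48 or 72 hr. ATP-dependent luminescence (CellTiter-Glo) then reported remaining viable cells.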
* = called active by the depositor; i = inactive; u = inconclusive; x = not tested or not shown; ! = a repeat was not active; [ ] = another dose, or the depositor's remark. Sampled rows, rich in hits. Any-hit rate of the full collection: about 10%. Unless noted, calls come from the whole dose curve; as a rule, active = well fitted curve in the direction sought with a large enough effect; inconclusive = small, poorly fitted or top-dose-only effect, or another doubt; inactive = no such curve, though single readings can be large; an effect the other way counts as inactive or inconclusive. % is set by controls: 0 for no effect and ±100 for the full control effect; potency is the fitted concentration of half-maximal effect.

SMILES | GPT2 inh | NIH3T3 tox | FLuc inh | NPR1 antag | HEK cytotox
COC(=O)NC1CCCN(c2ccc3nnc(C4CC4)n3n2)C1 (configuration not stated) | x | -9%[138 µM] | x | x | 2%[172 µM]
COc1ccc(CC(=O)NC2CCN(C(=O)c3ccc(-c4ccccc4OC)cc3)CC2)cc1 | i | 40µM* | x | x | u
CN1c2cc(C(=O)Nc3ccc(N4CCOCC4)cc3)ccc2C(=O)N2CCCCC21 (configuration not stated) | i | u | i | -6% | u
CN1CC(=O)N(C2CCC2)Cc2c(NC3CC3)ncnc21 | 4%[88.5 µM] | -15%[138 µM] | x | x | -3%[172 µM]
c1ccc(CNC[C@H]2Cn3c(-c4ccc5c(c4)OCCO5)cnc3CO2)cc1 | -10%[88.5 µM] | -22%[138 µM] | i | -23%[70.6 µM] | u
C[C@@H]1C(=O)O[C@H]2[C@H]1CC[C@@]1(C)Cc3sc(NC(=O)NC4CCCCC4)nc3[C@@H](C)[C@H]21 | -13%[88.5 µM] | -25%[138 µM] | u | -12%[70.6 µM] | u
CCC(=O)N1Cc2ccccc2CC2(CCCN(C)C2)C1 (configuration not stated) | 5%[88.5 µM] | u | x | x | 79µM*
COc1ccccc1Nc1ccnc(N2CCCC(C(=O)NCc3ccc(F)cc3)C2)n1 (configuration not stated) | i | 20µM* | x | x | 14µM*
CC(C)CCN1CCOc2cc(C(=O)N(C)c3cccnc3)ccc2C1 | 4%[88.5 µM] | u | i | -15%[70.6 µM] | 112µM*
N#Cc1cccc(-c2c(C(=O)N3CCCCC3)nc3sccn23)c1 | -2%[88.5 µM] | u | x | x | u
CC(C)NC(=O)c1ccc2c(c1)C1(CCN(CC3CC3)C1)CN2Cc1ccccc1 (configuration not stated) | i | 89µM* | i | 1%[70.6 µM] | u
CC(=O)NC1(C)CCN(Cc2ccccc2-c2ccccc2Oc2ccccc2)C1 (configuration not stated) | i | 79µM* | i | -18%[70.6 µM] | u
CCC1Oc2ccc(NC(=O)c3ccccc3)cc2CN(Cc2ccc(OC)cc2)C1=O (configuration not stated) | i | u | i | -16% | u
COc1cccc(C(=O)N2CCC(n3cc(-c4nc(-c5ccccc5)no4)nn3)CC2)c1 | 3% | u | u | u | 45µM*
COC1CCN(CC2CCCCCN2C(=O)Nc2ccc3c(c2)OCCO3)CC1 (configuration not stated) | -6% | -3% | 18µM* | 0% | 2%
CCOc1ccccc1C(=O)N1CCN(c2cc(-c3cccs3)[nH]n2)CC1 | -12% | u | i | -23% | 40µM*
O=C(C1CCCC1)N1CCC2(C1)C(=O)N(CCc1ccccc1)c1ccccc12 (configuration not stated) | 2% | u | i | -3% | 40µM*!
c1ccc2c(c1)CCN(Cc1ccc3c(c1)CNCCO3)C2 | 3% | -29% | i | -6% | u
COc1cccc(C(=O)N2CC(Oc3cccc(-c4nc(-c5ccccc5)no4)c3)C2)c1 | i | u | u | -4% | u
COCCNC(=O)c1nc(-c2ccc(Cl)cc2)c2ccccn12 | i | 79µM* | i | -1%[70.6 µM] | u
CC(C)C[C@@H]1N[C@H](C(=O)NC2CCC2)Cc2cn(Cc3nccn3C)c3cccc1c23 | u | 79µM* | i | -16%[70.6 µM] | u
COc1ccc(C(=O)N2CCc3ccc(C(=O)NCc4cccc(OC)c4)cc32)cc1 | i | u | i | 2% | 79µM*
O=C(NCC1CCCO1)c1ccnc(-c2nnc3ccc(Nc4ccccc4)nn23)c1 (configuration not stated) | -19%[88.5 µM] | u | i | 1%[70.6 µM] | u
Cn1ccc(NC(=O)C2(C)CCCc3cnc(NCc4ccccc4)nc32)n1 (configuration not stated) | i | 45µM* | i | -5%[70.6 µM] | u
